Values joined by “and” are separate entries in the source; they are usually repeats but may differ in a detail not shown here. Equal entries are not always repeated. The campaign covered roughly 360,000 compounds. About 2,400 (0.67%) were called active. This is one part of a sample in which actives are shown more often than they occur. Values without a mark were called inactive.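 Rule for the calls: active = compounds whose normalised, plate-corrected inhibition of enzyme fluorescence in the single-dose primary screen is 50% or more; inactive = the rest.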

For the test, the target named is Fatty acid synthase (Homo sapiens) (UniProt P49327). In words: FAS thioesterase domain inhibitors, primary screen, biochemical, fluorescence intensity, uHTS (AID 602261).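 Note: 0% = DMSO with enzyme and 100% = substrate without enzyme.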 The note with it: recombinant FAS-TE, OMFH fluorogenic substrate, fluorescence endpoint; at 15 µM; active compounds read high.
Fatty acid synthase (Homo sapiens), sequence (P49327 whole entry, looked up, the tested form may be a part): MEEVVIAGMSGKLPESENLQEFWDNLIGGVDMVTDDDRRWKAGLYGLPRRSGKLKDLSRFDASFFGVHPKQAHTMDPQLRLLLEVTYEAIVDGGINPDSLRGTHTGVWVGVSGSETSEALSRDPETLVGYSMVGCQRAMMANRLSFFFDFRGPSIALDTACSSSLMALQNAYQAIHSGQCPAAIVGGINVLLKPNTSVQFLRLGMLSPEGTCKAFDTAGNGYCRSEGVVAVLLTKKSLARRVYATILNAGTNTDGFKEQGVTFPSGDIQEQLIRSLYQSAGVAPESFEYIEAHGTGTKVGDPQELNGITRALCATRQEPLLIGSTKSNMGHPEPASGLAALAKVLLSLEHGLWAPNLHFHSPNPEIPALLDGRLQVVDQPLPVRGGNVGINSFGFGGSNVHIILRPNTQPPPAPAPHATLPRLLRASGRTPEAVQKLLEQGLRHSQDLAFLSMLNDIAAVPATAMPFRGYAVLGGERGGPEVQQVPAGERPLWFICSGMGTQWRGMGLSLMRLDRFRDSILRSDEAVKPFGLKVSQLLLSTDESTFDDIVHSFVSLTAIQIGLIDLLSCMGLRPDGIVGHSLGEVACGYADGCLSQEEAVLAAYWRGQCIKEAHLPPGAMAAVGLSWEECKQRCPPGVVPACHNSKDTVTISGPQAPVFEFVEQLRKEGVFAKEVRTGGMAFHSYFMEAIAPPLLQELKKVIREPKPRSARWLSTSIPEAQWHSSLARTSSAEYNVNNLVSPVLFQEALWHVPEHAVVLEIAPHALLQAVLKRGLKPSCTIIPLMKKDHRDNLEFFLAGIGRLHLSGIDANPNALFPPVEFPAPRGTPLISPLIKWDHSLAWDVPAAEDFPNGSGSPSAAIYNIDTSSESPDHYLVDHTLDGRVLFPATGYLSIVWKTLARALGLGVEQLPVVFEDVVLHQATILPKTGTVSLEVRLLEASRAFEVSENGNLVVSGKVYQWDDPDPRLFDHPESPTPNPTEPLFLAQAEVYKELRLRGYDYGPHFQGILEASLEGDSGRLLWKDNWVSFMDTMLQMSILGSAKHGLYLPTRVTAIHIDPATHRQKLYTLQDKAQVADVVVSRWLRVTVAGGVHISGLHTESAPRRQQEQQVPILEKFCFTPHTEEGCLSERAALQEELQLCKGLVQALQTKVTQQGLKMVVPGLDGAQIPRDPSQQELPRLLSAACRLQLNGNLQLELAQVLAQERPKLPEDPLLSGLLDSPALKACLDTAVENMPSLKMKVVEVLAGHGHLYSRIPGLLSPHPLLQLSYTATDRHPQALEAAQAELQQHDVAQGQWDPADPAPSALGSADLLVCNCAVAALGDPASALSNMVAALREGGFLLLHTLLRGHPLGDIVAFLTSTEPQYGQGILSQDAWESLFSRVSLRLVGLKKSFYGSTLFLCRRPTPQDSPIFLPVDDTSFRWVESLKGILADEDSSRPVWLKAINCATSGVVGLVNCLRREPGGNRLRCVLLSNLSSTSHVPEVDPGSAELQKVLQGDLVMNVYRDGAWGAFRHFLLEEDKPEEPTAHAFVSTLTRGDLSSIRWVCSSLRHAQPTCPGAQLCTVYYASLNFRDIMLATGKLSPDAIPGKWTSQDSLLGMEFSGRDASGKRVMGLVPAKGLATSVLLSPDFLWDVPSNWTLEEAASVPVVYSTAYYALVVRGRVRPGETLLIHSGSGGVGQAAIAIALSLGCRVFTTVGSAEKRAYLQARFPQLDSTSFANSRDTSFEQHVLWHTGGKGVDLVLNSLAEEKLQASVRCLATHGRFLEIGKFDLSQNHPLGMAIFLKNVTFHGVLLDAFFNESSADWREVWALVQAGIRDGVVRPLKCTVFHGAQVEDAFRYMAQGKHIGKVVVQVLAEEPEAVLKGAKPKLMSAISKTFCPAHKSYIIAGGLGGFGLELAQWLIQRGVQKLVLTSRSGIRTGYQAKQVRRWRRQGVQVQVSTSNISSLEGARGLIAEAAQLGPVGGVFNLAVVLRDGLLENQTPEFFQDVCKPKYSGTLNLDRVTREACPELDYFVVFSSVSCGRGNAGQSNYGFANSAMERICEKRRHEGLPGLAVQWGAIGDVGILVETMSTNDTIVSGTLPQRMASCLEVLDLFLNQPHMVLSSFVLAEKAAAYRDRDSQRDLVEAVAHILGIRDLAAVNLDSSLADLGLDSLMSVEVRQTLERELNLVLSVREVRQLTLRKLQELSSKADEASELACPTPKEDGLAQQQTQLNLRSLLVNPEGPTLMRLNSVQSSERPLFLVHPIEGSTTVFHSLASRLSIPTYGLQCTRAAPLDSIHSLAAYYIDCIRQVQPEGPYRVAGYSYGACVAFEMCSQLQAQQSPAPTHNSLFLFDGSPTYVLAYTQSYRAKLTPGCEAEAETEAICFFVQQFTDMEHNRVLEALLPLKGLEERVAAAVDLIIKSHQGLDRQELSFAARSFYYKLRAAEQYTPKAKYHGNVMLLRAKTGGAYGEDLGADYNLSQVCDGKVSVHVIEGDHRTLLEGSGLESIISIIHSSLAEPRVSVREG
The inhibition is the relative decrease from the control value, in per cent. Consider `Cc1ccc(S(=O)(=O)n2cnc3ccccc32)c(C)c1`, for which the inhibition was -4.2%.

`NC(=O)COC(=O)c1sc2cc(F)ccc2c1Cl`: the inhibition was 5%.

As for `Cc1cccc(OCC(=O)OCC(=O)Nc2ccc(Cl)cn2)c1`, the inhibition is -6.1%.

As to `Cc1cccc([C@@H]2[C@@H]3C(=O)N(Cc4ccccc4)C(=O)[C@@H]3[C@]3(Cc4ccc(Cl)cc4)C(=O)N(c4cccc(Cl)c4)C(=O)N23)c1`, the inhibition is 91.3% (active).

As for `O=C(/C=C/c1cccc([N+](=O)[O-])c1)NCCSCc1ccco1`, the inhibition was 55.4% (active).

Turning to `C[n+]1cc(-c2ccccc2)oc1-c1ccccc1`, the inhibition was -4.9%.

Consider `O=C(c1cccc(F)c1)N1CCN(c2ccc([N+](=O)[O-])c(N3CCCCC3)c2)CC1`, for which the inhibition is 17.3%.

On to `CCOc1c(N2CCCCC2)c(=O)c1=O`, for which the inhibition was -8%.

Consider `CCCCCc1c(Cc2ccccc2)ncn1CCc1ccccc1OC`, for which the inhibition is 11%.

With `CCN1C(=O)[C@H]2[C@@H](c3ccc(-c4ccc(OC)cc4)cc3)N[C@@](Cc3ccccc3)(C(=O)OC)[C@H]2C1=O`, the inhibition is 39.2%.

Regarding `CCOC(=O)C1=C(N)N(c2ccc(C)cc2)C2=C(C(=O)CCC2)C1c1cccs1` (stereo not given), the inhibition was 20.7%.

In the case of `Cc1ccc(S(=O)(=O)/N=C(/Nc2ccccn2)c2ccc(Cl)cc2)cc1`, the inhibition was 2.1%.

Turning to `CCOC1=C2[C@H]([C@H]3C(=O)N(c4ccccc4)C(=O)[C@H]3C1)[C@@H](c1ccccc1)N(S(=O)(=O)c1ccc(C)cc1)[C@H]2c1ccccc1`, the inhibition was 69.2% (active).

In the case of `CC1CCN(c2ccc(C(=O)NCc3ccc4c(c3)OCO4)cc2[N+](=O)[O-])CC1`, the inhibition is 13.7%.

Consider `COc1cccc(C2CC(c3ccccc3)=NN2S(=O)(=O)c2ccccc2)c1OC` (stereo not given), for which the inhibition was 20%.

Turning to `CC(=O)c1sc(N/N=C/c2ccc(C(C)C)cc2)nc1C`, the inhibition is 58.4% (active).

With `C/C(=N\NC(=O)c1cccnc1)c1ccc(-n2ccnc2)cc1`, the inhibition is -10.3%.

For `O=C(CCCl)Nc1ccc(S(=O)(=O)NCc2ccco2)cc1`, the inhibition was -1.3%.

For `COc1ccc(NS(=O)(=O)c2ccc(N3CCN(CCO)CC3)c([N+](=O)[O-])c2)cc1`, the inhibition was -6.1%.

Consider `COc1ccc(NS(=O)(=O)c2cc(NC(=O)c3ccc(S(=O)(=O)N(C)C)cc3)ccc2N2CCOCC2)cc1`, for which the inhibition is 88.6% (active).

Turning to `COc1ccccc1-c1nc(C(F)(F)F)c(OC)o1`, the inhibition is -1.4%.

For `Cc1ccc(C(=O)N/C(=C/c2cccs2)C(=O)N2CCCCC2)cc1`, the inhibition is -8.4%.

Turning to `NS(=O)(=O)c1cccc(NC(=O)COC(=O)c2cc([N+](=O)[O-])ccc2N2CCCC2)c1`, the inhibition was 26.9%.

For the molecule `Cc1cc(C(=O)N/N=C/c2cc([N+](=O)[O-])cc(C)c2O)n[nH]1`, the inhibition was 65.7% (active).

Take `O=C(Nc1ccccc1Cl)/C(Cl)=C(\Cl)S(=O)c1ccccc1` (stereo not given): the inhibition was 73.7% (active).

As for `O=C(c1ccc(Oc2ccc(Cl)cc2)c([N+](=O)[O-])c1)N1CCCC1`, the inhibition was -19.7%.

As for `O=C(NCC(O)c1ccc([N+](=O)[O-])cc1)C1CCCCC1` (stereo not given), the inhibition is -3.9%.

On to `O=C(NCCCCc1ccccc1)C1CC(c2ccc([N+](=O)[O-])cc2)=NO1` (stereo not given), for which the inhibition was 54.2% (active).

Turning to `COc1cc(/C=C/c2ccc(/C=C/c3cc(OC)c(OC)c(OC)c3)cc2)cc(OC)c1OC`, the inhibition is 8.2%.

Regarding `CC1(C)O[C@@H]2[C@H](O1)[C@@H](COS(=O)(=O)O)O[C@H]2n1ccc(=O)[nH]c1=O`, the inhibition was -13.4%.

As to `COc1ccc([N+](=O)[O-])cc1N(CC(O)CN(CC(C)C)CC(C)C)S(=O)(=O)c1ccc(C)cc1` (stereo not given), the inhibition was 32.7%.

As to `COc1ccccc1CNC(=O)CCCn1c(=O)c2ccccc2n(CC(=O)NC2CCCC2)c1=O`, the inhibition is -7.6%.

On to `CC1=C(C(=O)OCC2CCCCC2)C(c2ccc(F)cc2)NC(=O)N1` (stereo not given), for which the inhibition was 17.2%.

As for `CCOC(=O)c1ccc(NC(=O)c2nc[nH]c2C(=O)N[C@@H](CCCCNC(=O)OC(C)(C)C)C(=O)OC(C)(C)C)cc1`, the inhibition is 85.2% (active).

`COc1ccc(C2Nc3ccccc3C(=O)N2Cc2ccccc2)cc1Cn1nnc2ccccc21` (stereo not given): the inhibition is 35.8%.

Take `CC(=O)c1c(C)[nH]c(C(=O)N2CCN(S(=O)(=O)c3ccc(F)c(F)c3)CC2)c1C`: the inhibition was -3.9%.

For `COc1ccc([N+](=O)[O-])cc1NCC(=O)c1ccc(C)cc1`, the inhibition is 11.8%.

For `O=C1NC(Cc2ccccc2)c2nc3ccc(Br)cc3c(=O)n2-c2cc3ccccc3cc21` (stereo not given), the inhibition was 84.7% (active).

As to `Cc1ccc([C@H]2N[C@]3(CCCN(CC4CCCCC4)C3=O)[C@H]3C(=O)N(Cc4ccccc4)C(=O)[C@@H]23)cc1`, the inhibition was 21.4%.

Consider `COCc1c(N)c(C)nc(Cl)c1C#N`, for which the inhibition was -5.4%.

On to `O=C(NCCNc1ccc([N+](=O)[O-])cc1)c1cccc2c(Br)cccc12`, for which the inhibition is 37.6%.

Regarding `CC(C)[C@H](NC(=O)N1c2ccccc2NC(=O)[C@@H]1C(C)C)C(=O)N[C@H](C(=O)O)c1ccccc1`, the inhibition is -2.6%.

In the case of `Cc1nnc(-c2ccc(Oc3ccc(C)c(C)c3)c([N+](=O)[O-])c2)o1`, the inhibition is 21.4%.

On to `CC1(C)OC(=O)N2CCc3ccccc3C21C` (stereo not given), for which the inhibition is -4.7%.

Turning to `Cc1ccc(N2C(=O)C3C(c4ccccc4)(C2=O)C3(c2ccccc2)c2ccccc2)cc1` (stereo not given), the inhibition was 80.8% (active).

In the case of `Cc1ccnc(NC(=O)c2ccc(Cl)c([N+](=O)[O-])c2)c1`, the inhibition was 23.1%.

For the molecule `Cc1ccc(C(=O)N/C(=C\c2cn(S(=O)(=O)N(C)C)c3ccccc23)C(=O)N2CCCC2)cc1`, the inhibition was 86.5% (active).

For the molecule `Clc1ccc2c(c1)C1=C(C(c3ccncc3)O2)C(c2ccc(Br)cc2)n2ncnc2N1` (stereo not given), the inhibition was 71.3% (active).

`O=C(c1[nH]ncc1-c1ccc(Cl)cc1)C1CO1` (stereo not given): the inhibition is -22%.

With `CCOc1ccccc1N(CC(=O)NC1CCCCC1)C(=O)CCCC(=O)Nc1ccccn1`, the inhibition was -7.1%.

With `COc1ccc(NC(=O)C2Cc3c(-c4ccc5c(c4)OCO5)ccnc3O2)cn1` (stereo not given), the inhibition is 1.3%.

As for `COc1cccc(NC(=O)COC(=O)/C=C/c2ccco2)c1`, the inhibition was 3.5%.

`Cc1cccc(CN2CCC(CNC(=O)Nc3ccc(F)c(Cl)c3)CC2)c1`: the inhibition is 2.9%.

As to `CC(=O)c1sc(N)nc1C`, the inhibition is -11.2% and -7.8%.

Turning to `O=C(NCCN1CCOC1=O)C1CCC(=O)N(CCc2ccc(Cl)cc2)C1` (stereo not given), the inhibition was 0.7%.

Turning to `Cc1noc(C)c1NC(=O)Nc1ccc2c(c1)C(=O)N([C@H](C)CO)C[C@H](C)[C@@H](CN(C)C(=O)Nc1ccccc1)O2`, the inhibition was -5.3%.

In the case of `Cc1noc(C)c1NC(=O)Nc1cccc2c1O[C@H](CN(C)S(=O)(=O)c1c(C)noc1C)[C@@H](C)CN([C@H](C)CO)C2=O`, the inhibition was 3.4%.

On to `CC(=O)c1sc(NC(=O)C2=NN(c3ccccc3)C(=O)CC2)nc1C`, for which the inhibition was -6.4%.

As to `O=C1[C@H]2[C@@H](c3ccc(C(F)(F)F)cc3)N[C@]3(CCCN(Cc4ccc(Br)cc4)C3=O)[C@H]2C(=O)N1Cc1ccccc1`, the inhibition was 41.2%.

For the molecule `O=C(COC(=O)Cc1ccc([N+](=O)[O-])cc1)NC1CCCCCC1`, the inhibition was 22.7%.

In the case of `COc1cccc(CNS(=O)(=O)c2cc3c(cc2C)n(C)c(=O)c(=O)n3C)c1`, the inhibition is -4.2%.

As to `COCCSc1nnc(NC(=O)c2cc(OC)c(OC)cc2[N+](=O)[O-])s1`, the inhibition is -10.4%.

With `CC1(c2ccccc2Cl)NC(=O)N(CC(=O)NC(=O)NCc2ccco2)C1=O` (stereo not given), the inhibition is -2.3%.

As for `O=C(NCc1ccco1)c1ccc(CS(=O)(=O)Cc2ccc(F)cc2)o1`, the inhibition is -5.6%.

In the case of `CCOc1cc(/C=C(/C#N)c2ccc(Cl)cc2)cc(Cl)c1OCC(=O)O`, the inhibition was 53.1% (active).

Take `Cc1ccc2oc(=O)c3cnn(CC(=O)N4CCCCCC4)c3c2c1`: the inhibition was 0.5%.

Regarding `O=C(NC1=NCCS1)c1ccc(Cl)s1`, the inhibition was -11.9%.

For the molecule `Cc1cccc(N2C(=O)N3[C@H](c4ccc(F)cc4)[C@@H]4C(=O)N(C5CCCCC5)C(=O)[C@@H]4[C@]3(Cc3ccccc3)C2=O)c1`, the inhibition is 90.1% (active).

On to `CC(NS(=O)(=O)c1ccc(Cl)cc1)C(=O)Nc1ccc2c(c1)OCCO2` (stereo not given), for which the inhibition was -2.1%.

As for `Cc1noc(C)c1C(=O)NC(C)c1ccc2c(c1)OCO2` (stereo not given), the inhibition was -5.5%.

With `O=C(Nc1ccc(OC(F)(F)F)cc1)c1ccc2c(c1)no[n+]2[O-]`, the inhibition was 50.7% (active).

As to `COC(=O)[C@]1(CC(C)C)N[C@H](c2ccc(SC3CCCCC3)cc2)[C@@H]2C(=O)N(C)C(=O)[C@@H]21`, the inhibition was 22.5%.

For `COc1ccc(C(=O)NC(=S)N2CCCCC2c2cccnc2)cc1OC` (stereo not given), the inhibition is -3.7%.

As to `Cc1ccc(C2=NN(C(=O)COc3ncnc4ccccc34)C(c3ccco3)C2)cc1` (stereo not given), the inhibition was 8.9%.

Consider `CSc1ccccc1NC(=O)c1cnc2sc(C)cn2c1=O`, for which the inhibition is 4.9%.

With `CCNC(=O)NNC(=O)C1CC(c2cccs2)=NO1` (stereo not given), the inhibition was -1.4%.

As to `CCN(CC)C(CNC(=O)CSc1nnnn1-c1cccc(F)c1)c1ccco1` (stereo not given), the inhibition was -1.2%.

In the case of `Cc1nnsc1S(=O)(=O)Cc1ccccc1Cl`, the inhibition was -6.8%.

With `CCCNC(=O)COc1coc(CN2CCN(Cc3ccccc3)CC2)cc1=O`, the inhibition is -9.4%.

In the case of `CC(=O)c1ccc(S(=O)(=O)N2CCN(c3nc4c(C)c(C)ccc4cc3C#N)CC2)cc1`, the inhibition was 61.5% (active).

On to `COc1ccc(CN2CCCC(C(=O)c3ccc(Cl)cc3)C2)cc1Cn1cncn1` (stereo not given), for which the inhibition was -9.9%.

Consider `CC(C)C[C@@H]1Cc2[nH][nH]c(=O)c2[C@H](CCc2ccccc2)O1`, for which the inhibition is -59.6%.

In the case of `C[C@@]12C(=O)N(c3cccc(Br)c3)C(=O)N1[C@H](c1ccc(Cl)cc1)[C@@H]1C(=O)N(C3CCCCC3)C(=O)[C@@H]12`, the inhibition was 93.7% (active).

As for `Cc1ccc(NC(=O)/C(=C\c2ccccc2)NC(=O)c2ccco2)cc1`, the inhibition was 0%.

Consider `CCOC(=O)c1ccc(COC(=O)CCc2nc(-c3ccccc3)c(-c3ccccc3)o2)cc1`, for which the inhibition was 26.3%.

For `O=C(COC(=O)Cc1ccc(Cl)cc1Cl)NCc1ccco1`, the inhibition is -8.2%.

Turning to `O=S(=O)(Cc1noc(-c2ccc(OC(F)(F)F)cc2)n1)c1ccc(F)cc1`, the inhibition is 15.8%.

In the case of `Cc1ccc(Nc2cc(C)nc3c(C)ccc([N+](=O)[O-])c23)cc1`, the inhibition was 25%.

Regarding `CCOC(=O)C1=CC[C@@H](c2ccccc2)N(S(=O)(=O)c2ccc(C)cc2)[C@H]1c1ccc(CC)cc1`, the inhibition is 31.8%.

`COCC(=O)N(C)C[C@H]1Oc2cc(Br)ccc2S(=O)(=O)N([C@H](C)CO)C[C@H]1C`: the inhibition is -6%.

Source of the values: PubChem BioAssay AID602261 (Sanford-Burnham Center for Chemical Genomics, 2012).
